Bioassay records as filed in PubChem.
CCT chaperon mod: cytosolic chaperonin activity modulation. 0.3% of 360,000 active. purified chaperonin ATPase assay, HTRF ADP detection, 30 min. AID 651819. activity change, % (test concentration not listed), hits read low; in the data active = activity change below about -30%; note: % is set by controls: 0 for no effect and ±100 for the full control effect
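TRiC (40 or 20 nM final, by batch activity) in 30 mM Tris pH 7.4, 100 mM KCl, 5 mM MgCl2, 1 mM DTT was treated with compound at 76 uM single dose, then 10 uM ATP, 30 min at 37 °C. ADP was read by HTRF Transcreener.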
A-T KAP1 phos: potential ataxia-telangiectasia treatments restoring KAP-1 phosphorylation; 0.19% of 320,000 active; F2112 A-T fibroblasts, KAP-1 phosphorylation AlphaLISA; neocarzinostatin DNA damage 30 min before lysis; Potency, µM (top dose mostly 57.5 µM), inactives show top-dose activation, most hits filed as activators; note: potency is the fitted concentration of half-maximal effect; % of control where 0% means no effect; nearly all actives have a fitted effect of over 45% in size
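ATM-like activity read as KAP-1 phosphorylation via AlphaLISA donor/acceptor antibody pairs after lysis and 6 hr at 25C. Cells were ATM-null patient fibroblasts (F2112, hTERT), dosed 60 min, then exposed to the DSB inducer NCS for 30 min.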
A549 viability: counter-screen for Nrf2 inhibitors: cytotoxicity in A549 cells. A549 ARE-Fluc cells, CellTiter-Fluor viability, 18-24 h. Potency, µM (titrated, usually from 46 µM), inactives show top-dose activity change, negative = cytotoxicity, hits mostly inhibitors. 0.16% of 390,000 active. AID 504648; note: potency is the fitted concentration of half-maximal effect; % is set by controls: 0 for no effect and ±100 for the full control effect
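A549 ARE_Fluc cells in 5% FBS OPTI-MEM were exposed to compounds in concentration-response for 18-24 h at 37 deg C. Viability was read by CellTiter-Fluor fluorescence (Ex 405/Em 525) after 30 min, before the luciferase read.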
Nrf2 activator: Nrf2 pathway activation; Potency, µM (top dose mostly 46.1 µM), for inactives: at the highest dose activation, hits mostly activators; 0.31% of 410,000 active; AREc32 ARE-luciferase reporter (MCF7-derived line), luminescence, 24 h; note: potency is the fitted concentration of half-maximal effect; % of control where 0% means no effect; nearly all actives have a fitted effect of over 65% in size
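Each well held 1000 AREc32 cells, which were incubated with compound for 24 hr at 37 deg C after overnight attachment, and ARE reporter activity was quantified by firefly luciferase luminescence.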
TCR activator: activates T cell receptor signaling | primary human leukocytes, anti-CD3, IL-2 HTRF, 48 h | 330,000 tested, under 10 active | Potency, µM (doses to about 9.22 µM), without a hit: top-dose activation of IL-2 secretion, actives largely listed as activators; note: % of control where 0% means no effect
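Compounds are tested in HTS on primary human leukocytes co-incubated with a-CD3 beads for 48 hr. IL-2 output is measured by time-resolved FRET.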
Nrf2 inh: inhibitors of Nrf2 signaling | A549 ARE-Fluc reporter, luciferase luminescence, 18-24 h | Potency, µM (series often up to 46 µM), for the others: top-dose activity change, negative = inhibition, usual class: inhibitors | 2.1% of 360,000 active; note: potency is the fitted concentration of half-maximal effect; % is set by controls: 0 for no effect and ±100 for the full control effect; nearly all actives have a fitted effect of over 60% in size
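Nrf2 function is reported as luminescence of an ARE-controlled luciferase in A549 cells. Compounds were tested at several concentrations, and a CellTiter-Fluor read on the same wells flagged cytotoxicity.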
An asterisk follows results filed as active; [ ] = remark or other dose. Only some compounds are listed: those with a hit (about 2.6% of all), similar ones and a draw of the others. Unless noted, calls come from the whole dose curve; as a rule, active = well fitted curve in the direction sought with a large enough effect; inconclusive = small, poorly fitted or top-dose-only effect, or another doubt; inactive = no such curve, though single readings can be large; an effect the other way counts as inactive or inconclusive.

CC1CCCC(C)N1C(=O)CSc1nnc(C2CCCCC2)o1 (stereo not given) was read as CCT chaperon mod -1.7, A-T KAP1 phos 31.6µM*, A549 viability 1.8%, Nrf2 activator 0.2%, TCR activator -1.9% and Nrf2 inh 13.6%.
For CCc1nn(CC(=O)NCCN(CC(C)C)CC(C)C)c(=O)c2cc3sc(C)cc3n12 the results were A549 viability 8.3%, Nrf2 activator -0.1% and Nrf2 inh 4.1%.
For O=C(CC1C(=O)NCCN1C/C=C/c1ccccc1)NCCc1cnccn1 (stereo not given) the results were CCT chaperon mod -2.2, A-T KAP1 phos -2.3%, A549 viability -1.3%, Nrf2 activator -0.5%, TCR activator 3.1% and Nrf2 inh 8.5%.
Screening CC1CCN(S(=O)(=O)c2ccc(NC(=O)C3CCN(C(=O)c4ccco4)CC3)cc2)CC1 returned CCT chaperon mod 0.2, A-T KAP1 phos -9.1%, A549 viability 1.9%, Nrf2 activator 4.4%, TCR activator 9.4% and Nrf2 inh 13µM*.
`Cc1ccccc1OCC(=O)NNC(=O)C1CCN(c2ncnc3sc(C)c(C)c23)CC1` gave CCT chaperon mod -2.1, A-T KAP1 phos -13.3%, A549 viability -17.3%, Nrf2 activator -1.0%, TCR activator -2.0% and Nrf2 inh inconclusive.
For Cc1cccc(OCCSc2nc3ccccc3n2CC(=O)N2CCOCC2)c1C the results were A549 viability -8.7%, Nrf2 activator 3.0% and Nrf2 inh -18.9%.
Screening COc1ccc(S(=O)(=O)N(C)C[C@H]2Oc3ccc(NC(=O)Nc4ccc(C(F)(F)F)cc4)cc3C(=O)N([C@H](C)CO)C[C@@H]2C)cc1 returned CCT chaperon mod -0.1, A-T KAP1 phos -0.4%, A549 viability inconclusive, Nrf2 activator 0.4%, TCR activator 3.3% and Nrf2 inh 23.1µM*.
`Nc1ccc(C#Cc2ccc3c(=O)c4ccccc4oc3c2)cc1` gave CCT chaperon mod -1.7, A-T KAP1 phos 17.9%, A549 viability -8.4%, Nrf2 activator 2.6%, TCR activator 4.7% and Nrf2 inh 10.3µM*.
COc1ccc(S(=O)(=O)N2CCN(Cc3nc4ccc(C)cc4o3)CC2)cc1OC was read as A549 viability 1.8% and Nrf2 activator 0.8%.
For c1coc(CNc2ncnc3c2oc2ccccc23)c1 the results were CCT chaperon mod -1.6, A-T KAP1 phos 5.0%, A549 viability -3.1%, Nrf2 activator 1.58µM*, TCR activator -0.7% and Nrf2 inh inconclusive.
Cc1ccc(C(=O)Nc2ccc(-c3cn4cccnc4n3)cc2)cc1C was read as A549 viability -11.3%, Nrf2 activator -1.2% and Nrf2 inh 23.1µM*.
Screening CC1Cc2ccccc2N1C(=O)c1ccc(N2CCCCC2)c([N+](=O)[O-])c1 (stereo not given) returned CCT chaperon mod -2.2, A-T KAP1 phos 1.6%, A549 viability -12.5%, Nrf2 activator 0.4%, TCR activator -5.3%[46.1 µM] and Nrf2 inh 23.1µM*.
For COc1ccc(S(=O)(=O)N2CCCCC2)cc1NC(=O)c1[nH]c(C)c(C(C)=O)c1C the results were CCT chaperon mod -1.1, A-T KAP1 phos 5.0%, A549 viability -1.3%, Nrf2 activator 10.9%, TCR activator 4.6% and Nrf2 inh 18.4µM*.
Screening Cc1cc(C)cc(OCC(=O)OCC(=O)NCc2cccs2)c1 returned CCT chaperon mod -1.4, A-T KAP1 phos 1.7%, A549 viability 10.6%, Nrf2 activator 0.0%, TCR activator 2.2%[46.1 µM] and Nrf2 inh 2.1%.
O=C(c1ccc2ccccc2c1)N1CCN(c2ccc(O)cc2)CC1 was read as CCT chaperon mod -1.4, A-T KAP1 phos 6.0%, A549 viability 3.5%, Nrf2 activator -0.9%, TCR activator 3.0% and Nrf2 inh inconclusive.
For CC1CN(S(=O)(=O)c2cc(C(=O)N(CCc3ccccc3)Cc3ccccc3)ccc2Cl)CC(C)O1 (stereo not given) the results were CCT chaperon mod -0.2, A-T KAP1 phos 0.3%, A549 viability -12.1%, Nrf2 activator -0.1%, TCR activator -9.7% and Nrf2 inh 7.31µM*.
`Cc1ccc(C(=O)Nc2cccc(S(=O)(=O)N3CCCCC3)c2)cc1[N+](=O)[O-]` gave CCT chaperon mod -0.5, A-T KAP1 phos 1.3%, A549 viability -14.9%, Nrf2 activator 0.6%, TCR activator -4.5% and Nrf2 inh 16.4µM*.
COc1ccccc1C(=O)Nc1ccc2oc(-c3cccc(Cl)c3Cl)nc2c1 was read as A549 viability 0.2%, Nrf2 activator -1.0% and Nrf2 inh inconclusive.
CCOC(=O)N1c2ccccc2Sc2ccccc21 was read as CCT chaperon mod -0.4, A-T KAP1 phos 1.1%[11.5 µM], A549 viability -2.4%, Nrf2 activator -0.5%, TCR activator 3.7% and Nrf2 inh -10.7%.
`COc1ccc(CNC(=O)c2cc3c(s2)-c2c(C)cccc2OC3)cc1` gave A549 viability -3.0%, Nrf2 activator 3.3% and Nrf2 inh inconclusive.
For Cc1ccc(C(=O)Nc2cccc(C(=O)N3CCOCC3)c2)cc1 the results were CCT chaperon mod -1.9, A549 viability -5.1%, Nrf2 activator -0.5%, TCR activator -0.2% and Nrf2 inh inconclusive.
`O=S(=O)(Nc1ccc(Cc2ccncc2)cc1)c1ccc(Cl)s1` gave CCT chaperon mod 1.3, A-T KAP1 phos -6.3%, A549 viability -0.4%, Nrf2 activator 0.0%, TCR activator 1.2%[46.1 µM] and Nrf2 inh 18.4µM*.
O=C(Nc1cccc(NC(=O)c2cncc(Br)c2)c1)c1cncc(Br)c1 was read as CCT chaperon mod -24.6, A-T KAP1 phos 3.6%, A549 viability 1.8%, Nrf2 activator -0.1%, TCR activator 0.1% and Nrf2 inh 8.2µM*.
For Cc1ccc(C(=O)Nc2cccc(S(=O)(=O)N3CCCCC3)c2)cc1S(=O)(=O)N1CCOCC1 the results were CCT chaperon mod -1.9, A549 viability -6.5%, Nrf2 activator -0.2%, TCR activator 3.7% and Nrf2 inh 7.31µM*.
Screening COc1ccccc1NS(=O)(=O)c1cc(NC(=O)c2cccnc2)ccc1N1CCCCC1 returned CCT chaperon mod 0.7, A-T KAP1 phos -2.6%, A549 viability -14.1%, Nrf2 activator 3.3%, TCR activator -3.8%[46.1 µM] and Nrf2 inh 20.6µM*.
